Measured values from PubChem BioAssay (NCI).
This is part of a sample that, as a whole, favours compounds with a hit. Of some 83,000 tested, about 20% had one in any assay.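 The endpoint reported here, percent growth, reads 100 for growth as untreated, 0 for no net growth and -100 for all cells dead.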 A number with no mark means an inactive call. Calls of active or inactive are those of the source. How the source made its calls: active means growth percent below 10; inactive means the rest.

Tests used:
Test in all cases: NCI-60 one-dose screen, 48 h (100 = growth as untreated, 0 = no growth, -100 = all killed)
Conditions in all cases: 10 µM
SR leukemia = tested on: SR leukemia
RPMI-8226 leukemia = tested on: RPMI-8226 leukemia
OVCAR-8 ovarian = tested on: OVCAR-8 ovarian
OVCAR-5 ovarian = tested on: OVCAR-5 ovarian
OVCAR-4 ovarian = tested on: OVCAR-4 ovarian
SK-OV-3 ovarian = tested on: SK-OV-3 ovarian
IGROV1 ovarian = tested on: IGROV1 ovarian
OVCAR-3 ovarian = tested on: OVCAR-3 ovarian
HS 578T breast = tested on: HS 578T breast
NCI/ADR-RES ovarian = tested on: NCI/ADR-RES ovarian
T-47D breast = tested on: T-47D breast
BT-549 breast = tested on: BT-549 breast
MDA-MB-435 melanoma = tested on: MDA-MB-435 melanoma
SW-620 colon = tested on: SW-620 colon
MCF7 breast = tested on: MCF7 breast
HCT-116 colon = tested on: HCT-116 colon
HCC-2998 colon = tested on: HCC-2998 colon
KM12 colon = tested on: KM12 colon

| Structure (SMILES) | growth (SR leukemia) | growth (RPMI-8226 leukemia) | growth (OVCAR-8 ovarian) | growth (OVCAR-5 ovarian) | growth (OVCAR-4 ovarian) [%] | growth (SK-OV-3 ovarian) | growth (IGROV1 ovarian) | growth (OVCAR-3 ovarian) | growth (HS 578T breast) [%] | growth (NCI/ADR-RES ovarian) | growth (T-47D breast) [%] | growth (BT-549 breast) | growth (MDA-MB-435 melanoma) | growth (SW-620 colon) | growth (MCF7 breast) | growth (HCT-116 colon) | growth (HCC-2998 colon) | growth (KM12 colon) |
| --- | --- | --- | --- | --- | --- | --- | --- | --- | --- | --- | --- | --- | --- | --- | --- | --- | --- | --- |
| CC(=O)N[C@H](C(=O)N[C@@H](CCCNC(=N)N)C(=O)N[C@@H](CCCCN)C(=O)N[C@@H](CCCNC(=N)N)C(=O)N[C@]1(C)CCC/C=C\CCC[C@@](C)(C(=O)N[C@@H](CC(C)C)C(=O)N[C@@H](CC(C)C)C(=O)N[C@@H](CCC(N)=O)C(=O)N[C@@H](CCC(=O)O)C(=O)N[C@@H](CCCNC(=N)N)C(=O)N[C@@H](CCC(=O)O)C(=O)N[C@@H](CC(C)C)C(=O)N[C@H](C(=O)N[C@@H](CCC(=O)O)C(N)=O)C(C)C)NC(=O)[C@H](CCCNC(=N)N)NC(=O)[C@H](CC(C)C)NC1=O)C(C)C | 104% | 104% | 104% | 111% | 107 | 108% | 110% | 109% | 119 | 109% | 92.4 | 102% | 110% | 113% | 102% | 105% | 109% | 105% |
| COc1ccc(/C(=N\N)C(=O)c2ccccc2)cc1 (tested in a mixture with another compound) | 111% | 90% | 103% | 96.7% | 95.9 | 97.7% | 107% | 102% | 97.1 | 102% | 83.7 | 108% | 92.7% | 107% | 92.4% | 103% | 98.1% | 102% |
| CNC(=O)c1cc(Oc2ccc3c(c2)sc2nc(-c4ccc(N)cc4)cn23)ccn1 | 28.3% | 40.5% | 10.9% | 64.2% | 59.7 | 21.2% | 31.6% | 1.42% (active) | 54.9 | 11.2% | 36.1 | 5.56% (active) | 13% | 34.8% | 20.2% | 6.01% (active) | 20.9% | 20.7% |
| COC(=O)C1(O)NC(=C(C#N)C#N)C(C#N)=C1C(=O)c1ccc(OC)c(OC)c1 (stereo unspecified) | 89.7% | 90.1% | 92% | 111% | 118 | 98.6% | 101% | 107% | 95.9 | 106% | 98.6 | 89.1% | 104% | 97.9% | 95.4% | 90.9% | 117% | 105% |
| CCOC(=O)c1cc(C(=O)c2ccc(OC)c(OC)c2)n2c1ccc1ccc3cccnc3c12 | 23.1% | 5.4% (active) | 29% | 79.7% | 59.2 | 17.8% | 46% | 10.3% | 25 | 21.6% | 47.5 | 33% | -25.6% (active) | 12.8% | 21.8% | 27.2% | 65.7% | 28.8% |
| CC(=O)Nc1ccc(S(=O)(=O)c2ccnc3cc(Cl)ccc23)cc1 | 83.3% | 72.1% | 73.3% | 100% | 81.4 | 88% | 98.2% | 76% | 85.2 | 77.3% | 72.5 | 94.9% | 73.9% | 81.8% | 57.8% | 78.7% | 100% | 90.1% |
| Cc1noc(C)c1CSc1ccccc1C(=O)N1CCN(c2cccc(C(F)(F)F)c2)CC1 | 39% | 54.3% | 94.2% | 88.1% | 67 | 75.3% | 83.7% | 82.1% | 90.4 | 72.3% | 49.2 | 61% | 82.6% | 86.5% | 79.4% | 55.3% | 93.6% | 79.2% |
| CN(C)CCOc1cccc(-c2nc3sccn3c2-c2ccnc(S(C)(=O)=O)n2)c1 | 102% | 94.7% | 100% | 97.3% | 75.8 | 96.5% | 94.3% | 93.6% | 86.4 | 101% | 74.7 | 104% | 96.8% | 91.7% | 88.3% | 92.6% | 106% | 102% |
| COc1cc(/C=C2\CCCC3C2=Nc2ccccc2NC3c2cc(OC)c(OC)c(OC)c2)cc(OC)c1OC (stereo unspecified) | 2.76% (active) | -10.9% (active) | 18.7% | 16.5% | 33.5 | 45.4% | -21% (active) | -7.11% (active) | 53.2 | 5.96% (active) | 23.9 | -16.4% (active) | 3.26% (active) | 5.74% (active) | 36.9% | -58.4% (active) | -60.2% (active) | -65.3% (active) |
| CCn1c(SCCc2ccccc2)nnc1-c1nn(-c2ccc(Cl)cc2Cl)c(-c2ccc(Cl)cc2)c1C | 37.6% | 54.1% | 84.5% | 81.7% | 75.6 | 79.1% | 94.1% | 69.1% | 98 | 72.6% | 42.2 | 93.4% | 83.2% | 83.3% | 58.7% | 39.1% | 110% | 69.5% |
| CCC(CC)n1c(C)cc(=O)n1C(CC)CC | 118% | 106% | 104% | 99.4% | 107 | 104% | 140% | 113% | 110 | 107% | 105 | 122% | 102% | 105% | 105% | 105% | 105% | 115% |
| COc1ccc(-c2n[nH]nc2-c2cc(OC)c(OC)c(OC)c2)cc1 | 7.33% (active) | 4.71% (active) | 21.8% | 43.3% | 35.4 | 48.6% | 4.66% (active) | -33.3% (active) | 12.2 | -28.8% (active) | 21.9 | 13.6% | 4.87% (active) | 19.7% | 19.7% | 6.27% (active) | 14.2% | 0.0603% (active) |
| CCNCC(=O)Nc1ccc(C(=O)OCC)cc1 | 82.3% | 104% | 103% | 103% | 102 | 99.8% | 99.3% | 99.9% | 97.4 | 103% | 92.9 | 102% | 102% | 97.2% | 99.6% | 96% | 98.7% | 95.9% |
| CC(=O)[C@@]12O[C@](C)(c3ccccc3)O[C@@H]1CC1C3CCC4=CC(=O)CC[C@]4(C)C3CC[C@@]12C (stereo partly specified) | 32.1% | 47.6% | 82.4% | 88.5% | 44 | 99.7% | 70.7% | 54.3% | 86.2 | 60.4% | 74.3 | 79.7% | 77.8% | 83.3% | 59% | 48.2% | 79.3% | 70.8% |
| Oc1ccc(/C=N/N=C2c3ccccc3-c3ccccc32)c(O)c1 | 54% | 72.8% | 84.5% | 77.1% | 60.4 | 84.7% | 71.2% | 83.5% | 93.7 | 72.9% | 42.8 | 78.4% | 21.5% | 75.4% | 43.3% | 66.1% | 80.9% | 52.2% |
| CNC(=O)c1cn2c3c(c(N4CCN(C)CC4)c(F)cc3c1=O)OC[C@@H]2C | 90.6% | 96.3% | 106% | 105% | 94.1 | 102% | 111% | 107% | 101 | 102% | 98.9 | 104% | 104% | 99.9% | 95.8% | 104% | 108% | 100% |
| O=C(/C=C/c1cccc(B(O)O)c1)c1cccc(B(O)O)c1 | 3.2% (active) | 48.2% | -12.2% (active) | -12% (active) | 53.9 | 3.23% (active) | 26.7% | -28.2% (active) | 16.9 | 8.08% (active) | 11.1 | -91% (active) | 0.799% (active) | -41.3% (active) | 0.092% (active) | -88.3% (active) | -86.4% (active) | -64.4% (active) |
